Assay outcomes from PubChem.
In the library only some 1.7% were active in any assay of this set; here they are far more common.
TRPML1 blocker: human mucolipin-1 channel inhibition; Q9GZU1; TRPML1-inducible cells, Ca2+ dye fluorescence, FDSS; active compounds read low; inhibition of EC80 agonist-evoked calcium signal; activity change, negative = inhibition, % (concentration not given with the values); hit rate 0.02% among 390,000; AID 624415; in the data active means activity change below about -50%; inconclusive means between about -30% and that limit;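 further: stimulus is agonist 54-4 at its EC80 concentration; on the % scale 0 is the no-effect control and ±100 the full control effect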
Target sequence (Q9GZU1 whole entry, looked up): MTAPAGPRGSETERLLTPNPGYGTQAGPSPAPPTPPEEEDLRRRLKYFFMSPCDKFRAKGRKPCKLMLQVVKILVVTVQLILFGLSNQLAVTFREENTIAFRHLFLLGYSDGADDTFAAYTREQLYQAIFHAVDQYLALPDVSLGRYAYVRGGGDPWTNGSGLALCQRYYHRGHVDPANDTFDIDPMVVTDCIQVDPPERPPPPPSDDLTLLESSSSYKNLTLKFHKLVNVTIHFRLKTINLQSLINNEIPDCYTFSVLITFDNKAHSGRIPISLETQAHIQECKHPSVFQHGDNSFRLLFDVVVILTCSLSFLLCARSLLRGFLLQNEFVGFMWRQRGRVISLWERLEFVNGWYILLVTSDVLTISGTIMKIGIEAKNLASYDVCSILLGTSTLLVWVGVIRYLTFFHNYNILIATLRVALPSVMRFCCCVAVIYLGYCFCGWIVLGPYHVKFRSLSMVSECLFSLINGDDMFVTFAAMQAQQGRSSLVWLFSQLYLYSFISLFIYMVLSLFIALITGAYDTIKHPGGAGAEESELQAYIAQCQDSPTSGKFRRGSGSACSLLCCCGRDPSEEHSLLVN
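TRPML1-DL cells, Tet-induced overnight (~16 h, 37 °C) at 1,500 cells/well, were loaded with Ca8 no-wash dye plus quencher for 45-90 min at room temperature. Compounds were pinned during FDSS kinetic reading; agonist 54-4 at EC80 (4 uM final) then added.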
TRPML1 agonist: agonists of human TRPML1 channel; Q9GZU1; TRPML1-expressing cells, Ca2+ dye fluorescence, FDSS; activation, % (test concentration not listed); hit rate 0.12% among 410,000; AID 624414; in the data active means activation above about 50%; inconclusive means mostly about 30% to 49%; further: 0% is about no effect
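Tetracycline-induced TRPML1-DL cells are seeded and incubated overnight before loading with a no-wash Ca2+ dye and quencher. Agonist activity is taken from the 110 s fluorescence read following compound pin-transfer on an FDSS, before EC80 54-4 challenge.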
TRHR agonist: activates the human TRH receptor. P34981. TRHR cells, calcium flux fluo-8, FDSS agonist mode. activation, % at 2 µM. hit rate 0.18% among 360,000. AID 493084; in the data active means activation above about 30%; further: 0% is about no effect
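Read-out: compound-evoked intracellular calcium rise in TRHR cells, fluo-8 dye, kinetic FDSS fluorescence at 1 s/cycle following a 10-cycle baseline. Cells cultured overnight before dye loading (30 min–1.5 h, RT).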
TRHR enhancer: allosteric enhancers of human TRH receptor. P34981. TRHR cells, fluo-8 calcium fluorescence, EC20 TRH enhancement. enhancement, % at 2 µM. hit rate 0.66% among 360,000. AID 493056; in the data active means enhancement above about 30%; further: 0% is about no effect
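Enhancer read-out: after compound pinning and an initial kinetic agonist-mode read, an EC20 of TRH (10 nM final) was injected and fluo-8 calcium signal (Ex 480/Em 530) followed at 1 s/cycle for 100 cycles in TRHR-expressing cells.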
KCNH2 3.1 inh: KCNH2 3.1 (human) potassium channel inhibition; U2OS KCNH2 3.1, thallium flux FluxOr; active compounds read low; activity change, % (tested at about 1.8 µM); hit rate 0.95% among 340,000; AID 720553;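 active means maximum activity change below -70%; inconclusive means maximum activity change from -70% to -50%; inactive means maximum activity change above -50%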;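 further: thallium influx rate constant from kinetic fluorescence after stimulation buffer; on the % scale 0 is the no-effect control and ±100 the full control effect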
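Measured as rate of thallium-driven FluxOr signal in transduced U2OS cells carrying the 3.1 channel, read kinetically for 2 min upon stimulation; values are rate constants scaled to DMSO control wells.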
KCNH2 WT inh: KCNH2 (human, wildtype) channel inhibition; U2OS, BacMam KCNH2, thallium flux FluxOr; active compounds read low; hit rate 0.37% among 340,000; Q12809; activity change, % at 1.84 µM;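 active means maximum activity change below -70%; inconclusive means maximum activity change between -70% and -50%; inactive means maximum activity change above -50%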; further: on the % scale 0 is the no-effect control and ±100 the full control effect
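U2OS cells were transduced with wild-type KCNH2 virus (2.03 x 10^8 / mL) for 4 h at room temperature, then cultured overnight at 37 C. Thallium flux was read with FluxOr dye. Rate constants were normalized to DMSO controls.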
An asterisk follows results filed as active.

`NS(=O)(=O)c1ccc(CCNCc2ccccc2OCc2ccc(F)cc2)cc1` gave TRPML1 blocker 0.9, TRPML1 agonist -1.5, TRHR agonist 0.8, TRHR enhancer -15.6, KCNH2 3.1 inh -75.8* and KCNH2 WT inh -32.9.
O=C1c2[nH]nc(-c3ccccc3O)c2C(c2cccc(Cl)c2)N1CC1CCCO1 (centres undefined) was read as TRPML1 blocker 75.6, TRPML1 agonist 1.4, TRHR agonist -0.1, TRHR enhancer -1.9, KCNH2 3.1 inh -191.3* and KCNH2 WT inh -137.0*.
CCOC(=O)Cc1ccc(NC(=O)Nc2nnc(N3CCCCC3C)s2)cc1 (centres undefined) was read as TRPML1 blocker 8.2, TRPML1 agonist 0.1, TRHR agonist -0.4 and TRHR enhancer 13.4.
`CC(C(=O)NCCN1CCOCC1)(c1ccccc1)c1ccccc1` gave TRPML1 blocker -2.6, TRPML1 agonist -0.2, TRHR agonist 0.3, TRHR enhancer 3.3, KCNH2 3.1 inh 1.2 and KCNH2 WT inh 3.4.
For CCOc1cccc(C2C=C(c3ccc4c(c3)OCO4)NC(c3ccc(Cl)cc3)N2)c1O (centres undefined) the results were TRPML1 agonist 0.3.
`CN(C)C=Nc1c(Br)cc(Br)c2nonc12` gave TRPML1 blocker -5.7, TRPML1 agonist 61.8*, TRHR agonist 141.3*, TRHR enhancer 11.1, KCNH2 3.1 inh -17.3 and KCNH2 WT inh -10.6.
For CO/N=C/c1ccc(N2CCN(C(=O)c3ccc(C)cc3)CC2)c([N+](=O)[O-])c1 the results were TRPML1 blocker 4.5, TRPML1 agonist -0.8, TRHR agonist 0.1, TRHR enhancer 5.3, KCNH2 3.1 inh -97.8* and KCNH2 WT inh -9.6.
`Cc1ccc2cc(C)c(SCC(=O)Nc3ccc(S(=O)(=O)N4CCCC4)cc3)nc2c1` gave TRPML1 blocker 0.6, TRPML1 agonist -0.4, TRHR agonist 0.2, TRHR enhancer 9.9, KCNH2 3.1 inh -99.8* and KCNH2 WT inh -11.7.
Screening CCN(CC)c1ccc(NC(=O)c2sc3ccccc3c2Cl)cc1 returned TRPML1 blocker 35.8, TRPML1 agonist 0.6, TRHR agonist -0.6 and TRHR enhancer -1.8.
`CC1(C(=O)NS(=O)(=O)c2cccc(Cl)c2)CCN1C(=O)C1(c2ccc(Cl)cc2)CCC1` (centres undefined) gave TRPML1 agonist -0.7.
COc1ccc(CCN(C)C2CCCN(C(=O)CCC(F)(F)F)C2)cc1OC (centres undefined) was read as TRPML1 blocker 8.5, TRPML1 agonist -0.5, TRHR agonist -0.3, TRHR enhancer -1.9, KCNH2 3.1 inh -1.4 and KCNH2 WT inh 4.1.
CN(C1CCS(=O)(=O)C1)S(=O)(=O)c1ccccc1 (centres undefined) was read as TRPML1 blocker 11.8, TRPML1 agonist 0.9, TRHR agonist -0.6, TRHR enhancer 30.2*, KCNH2 3.1 inh 3.0 and KCNH2 WT inh 3.7.
Screening CC(=O)Nc1ccc(S(=O)(=O)NNC(=O)c2cccc(Br)c2)cc1 returned TRPML1 blocker 27.3, TRPML1 agonist 1.3, TRHR agonist 0.4, TRHR enhancer 38.3*, KCNH2 3.1 inh -4.8 and KCNH2 WT inh 2.4.
`OC(COC(c1ccc(Cl)cc1)c1ccc(Cl)cc1)CN1CCCC1` (centres undefined) gave TRPML1 blocker -1.5, TRPML1 agonist 8.9, TRHR agonist 0.7, TRHR enhancer -1.7, KCNH2 3.1 inh -112.0* and KCNH2 WT inh -139.7*.
`OCCCn1c(CCNc2nc(-c3ccc(F)cc3)cs2)nc2cc(C(F)(F)F)ccc21` gave TRPML1 blocker -17.7, TRPML1 agonist 0.2, KCNH2 3.1 inh -123.4* and KCNH2 WT inh 16.9.
Screening COc1ccc(C[C@@H]2CN3C(=NC[C@@H]3Cc3ccc(O)cc3)N2C[C@H](C)NC(=O)CCC2CCCCC2)cc1 returned TRPML1 blocker 17.0, TRPML1 agonist 0.3, TRHR agonist -1.3, TRHR enhancer 0.8, KCNH2 3.1 inh 13.3 and KCNH2 WT inh -89.4*.
COc1ccc(C(=O)NC(=S)Nc2ccc(CN3CCOCC3)cc2)cc1 was read as TRPML1 blocker 1.4, TRPML1 agonist -0.5, TRHR agonist 0.9, TRHR enhancer 0.9, KCNH2 3.1 inh -23.3 and KCNH2 WT inh 26.6.
Cc1cccc(C)c1Nc1nnc(SCC(=O)NC(=O)c2cccn2C)s1 was read as TRPML1 blocker 5.9, TRPML1 agonist 3.3, TRHR agonist -0.3, TRHR enhancer 9.4, KCNH2 3.1 inh -10.1 and KCNH2 WT inh -6.3.
For O=C(CCCc1ccccc1)Nc1ccnn1C1CCN(Cc2ccc(Cl)cc2)CC1 the results were TRPML1 blocker 2.3, TRPML1 agonist -0.1, TRHR agonist 0.1, TRHR enhancer -0.4, KCNH2 3.1 inh -103.4* and KCNH2 WT inh -18.5.
`CC1CC(C)(C)CC2(C1)NC(=O)N(CC(=O)Nc1cc(C(F)(F)F)ccc1N1CCCCC1)C2=O` (centres undefined) gave TRPML1 blocker 58.0, TRPML1 agonist 3.4, KCNH2 3.1 inh -13.0 and KCNH2 WT inh -14.3.
`Cn1c(N)c(S(=O)(=O)NCc2ccc(F)cc2)c(=O)n(C)c1=O` gave TRPML1 blocker 5.8, TRPML1 agonist 0.4, TRHR agonist 0.6, TRHR enhancer 7.0, KCNH2 3.1 inh 2.9 and KCNH2 WT inh -0.2.
Screening COc1cc2ncnc(N3CCN(C(=O)Nc4ccc(Oc5ccccc5)cc4)CC3)c2cc1OC returned TRPML1 agonist -0.7.
CC(=O)N1CCC(N(Cc2ccco2)C(=O)Nc2ccc(Br)cc2F)CC1 was read as TRPML1 blocker 17.5, TRPML1 agonist -0.3, TRHR agonist 2.4 and TRHR enhancer 41.0*.
CCOC(=O)N1CCC(Nc2cccc(SC)c2)CC1 was read as TRPML1 blocker 8.0, TRPML1 agonist 0.1, TRHR agonist -0.3, TRHR enhancer 3.0, KCNH2 3.1 inh -70.7* and KCNH2 WT inh 32.8.
Screening CC(C)Oc1ccc(S(=O)(=O)N2CCOCC2)cc1NC(=O)C1=COCCO1 returned TRPML1 blocker 45.5, TRPML1 agonist -1.0, TRHR agonist -0.1, TRHR enhancer 7.8, KCNH2 3.1 inh 11.0 and KCNH2 WT inh -0.6.
CCN1CCN(C(=O)c2ccc(N3CC4CC(C3)c3cccc(=O)n3C4)c(NC(=O)c3cc(OC)cc(OC)c3)c2)CC1 (centres undefined) was read as TRPML1 blocker 26.1, TRPML1 agonist 0.4, TRHR agonist 1.0, TRHR enhancer 3.2, KCNH2 3.1 inh -7.2 and KCNH2 WT inh -2.9.
